Compounds with a hit are over-represented: about 4.8% of the library has one in this group of screens.
DAX1 inh-1: blocks DAX1 repression of SF-1 activated StAR promoter; HEK293T StAR-luciferase reporter, SF-1/DAX-1 repression relief; inhibition, % at 6.8 µM; AID 652010; 370,000 tested, 1.1% active;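 active = inhibition above the mean over all tested compounds plus 3 SD, cut at about 3.6% in these data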;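 also: higher inhibition means more luminescence from relief of DAX-1 repression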
SMARCA2 activ: increases SMARCA2 function in MMTV reporter cells. MG213 cells, MMTV-luciferase reporter, dexamethasone, overnight. 370,000 tested, 1% active. AID 652017. activation, % at 9.1 µM; in the data active = activation above about 7.8%
ssDAF12 agonist: activates DAF-12 receptor from parasite S. stercoralis; activation, % at 6.8 µM; 370,000 tested, 1% active; HEK293 ssDAF-12/GRIP1 lit1-tk-luc reporter, luminescence; % of 3 µM dafachronic acid response; AID 652126;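 active = activation above the mean over all tested compounds plus 3 SD, cut at about 0.9% in these data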
hcDAF-12 act: H. contortus DAF-12 activation, primary screen; activation, % at 6.8 µM; 370,000 tested, 1.4% active; AID 652067; HEK293 hcDAF-12 lit1-tk-luc reporter, luminescence; 0% DMSO, 100% Δ7-dafachronic acid;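 active = activation above the mean of all tested compounds plus 3 SD, cut at about 5.5% in these data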
DAX1 inh-2: inhibitors of human orphan nuclear receptor DAX1 (NR0B1) | inhibition, % at 6.75 µM | HEK293 Gal4-DAX1 luciferase reporter, luminescence | 340,000 tested, 0.99% active;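 active = inhibition above the mean over all tested compounds plus 3 SD, cut at about 4.2% in these data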;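 also: inhibition shows as a rise in luminescence from relieved DAX1 repression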
Target sequence (P51843 207-470 limits assumed): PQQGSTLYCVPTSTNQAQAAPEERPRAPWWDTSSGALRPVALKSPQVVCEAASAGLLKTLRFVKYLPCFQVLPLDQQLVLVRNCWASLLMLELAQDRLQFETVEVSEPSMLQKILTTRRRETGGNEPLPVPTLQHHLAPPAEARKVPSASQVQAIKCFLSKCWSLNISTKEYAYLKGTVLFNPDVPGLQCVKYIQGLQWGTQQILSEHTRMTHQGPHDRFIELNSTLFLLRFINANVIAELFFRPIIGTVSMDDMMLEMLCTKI
hgDAF-12 ag: hgDAF-12 agonism, primary luciferase screen; HEK293 GAL4-hgDAF12 UAS-luciferase reporter, agonist luminescence; normalized to butyrate control; activation, % at 6.8 µM; 370,000 tested, 1.8% active; AID 687014;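 active = activation above a cutoff set at the mean of all screened compounds plus 3 SD, cut at about 10% in these data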
Of the large screens only hits and unclear results are named; the others gave an inactive call.

CC1CCCC(NC(=O)CNC(=O)c2cccs2)C1C (stereo unspecified)	DAX1 inh-2 5.2
Cc1ccc(-c2cc(C(=O)NN=Cc3cccc4ccccc34)[nH]n2)cc1C	hgDAF-12 ag 12 (no result: DAX1 inh-2)
CCCC(=O)N(CCN1CCOCC1)c1nc2c(F)cc(F)cc2s1	DAX1 inh-1 4.0
COC(=O)C1=C(C)N(Cc2ccc(C(F)(F)F)cc2)C(=NCc2ccc3c(c2)OCO3)NC1c1cccc(Cl)c1 (stereo unspecified)	none (no result: DAX1 inh-2)
Cn1c(=O)c2cc(NC(=O)NCc3ccccc3)ccc2n1C/C=C/c1ccccc1	hgDAF-12 ag 11 (no result: DAX1 inh-2)
Cc1ccc(Nc2nc(CSc3n[nH]c(N)n3)cs2)cc1	hgDAF-12 ag 12.0
C#CCOCCOCCOCCNc1nc(N2CCN(C(=O)[C@H](CCCCN)n3cc([C@@H](N)CC(N)=O)nn3)CC2)nc(N2CCN(C(=O)[C@H](CCCCN)n3cc([C@@H](N)CC(N)=O)nn3)CC2)n1	DAX1 inh-2 4.5
Cc1ccc2c(c1)-c1c(cnn1CC(=O)NCCc1ccccc1F)CO2	none (no result: DAX1 inh-2)
O=C(Nc1ccc(Cl)c(Cl)c1)C1CCCN1S(=O)(=O)c1cccc2cccnc12 (stereo unspecified)	none (no result: DAX1 inh-2)
CCCN1CCC(=O)N(CCOc2ccccc2)CC1	none
O=C(O)C1CC(=O)N(c2ccc(OCc3ccccc3Cl)cc2)C1 (stereo unspecified)	none
COc1ccc(/C=C/S(=O)(=O)NCc2ccc(F)cc2)c(CNC(=O)OC(C)(C)C)c1	none (no result: DAX1 inh-2)
CCCc1ccc(S(=O)(=O)N2CCN(C(=O)CN3C(=O)NC(C)(C4CC4)C3=O)CC2)cc1 (stereo unspecified)	DAX1 inh-2 4.3
O=Cc1ccc(/C=C2\c3ccccc3C(=O)N2c2ccccc2)o1	none (no result: DAX1 inh-2)
S=C(Nc1ccccc1)OC1CCC12CCC(c1ccccc1)CC2 (stereo unspecified)	none (no result: DAX1 inh-2)
CCOC(=O)c1[nH]c2ccccc2c1NC(=O)NC(C)C	none
O=C(N/N=C/c1cccs1)c1n[nH]c2c1CCCC2	hcDAF-12 act 5.9
COC(=O)c1cc2c(c3c4ccccc4n(S(=O)(=O)c4ccc(OC)cc4)c13)C(=O)N(Cc1ccc(N(C)C)cc1)C2	none (no result: DAX1 inh-2)
N#CCC[C@H]1CC[C@]2(CCCN(C(=O)C3CCCCC3)C2)O1	none (no result: DAX1 inh-2)
Fc1ccc(-c2ccc3c(n2)CCCN3Cc2ccccc2C(F)(F)F)cc1	none (no result: DAX1 inh-2)
COc1ccc(CNC(=O)C(=O)c2cn(CC(=O)N3CCOCC3)c3ccccc23)cc1	none
NC(=O)c1ccccc1NC(=O)CN1CCOCC1	DAX1 inh-2 4.3
Cc1ccc(C)c(NC(=S)NC2CC3CCC(C2)N3Cc2ccco2)c1 (stereo unspecified)	ssDAF12 agonist 1.6
Cc1cccc(/C=C(\c2nc3ccccc3[nH]2)S(=O)(=O)c2ccccc2)c1	none
O=C(CCC(=O)NNc1nc2ccccc2c2nc(-c3ccccc3)nn12)NCCCN1CCOCC1	hcDAF-12 act 5.6
Cc1nn(-c2ccc(Cl)c(Cl)c2)c(=O)c2ccccc12	none
COC(=O)[C@]1(CNC(=O)C(C)(C)C)CC(=O)N(C)[C@@H]1c1ccccc1	none (no result: DAX1 inh-2)
COc1ccc(/C=C2\SC(N)=NC2=O)cc1	DAX1 inh-2 4.9
O=c1c2cc3cc4c(cc3nc2ncn1Cc1cccnc1)OCO4	none (no result: DAX1 inh-2)
O=Cc1ccc(-n2cc(C=O)c3ccccc32)cc1	none
CC(=O)NCc1ccc(C(=O)CN2C(=O)NC3(CCCCC3C)C2=O)s1 (stereo unspecified)	hgDAF-12 ag 12.4
NC(=O)NC(=O)COC(=O)c1ccc2noc(-c3ccccc3)c2c1	hgDAF-12 ag 12.2
Cc1nc(NC(=O)c2cc3ccccc3o2)ccc1Br	none
O=C(CSC1=NCCS1)Nc1nc2ccccc2s1	ssDAF12 agonist 1.2
COc1ccccc1NC(=O)c1ccc2nc(C)sc2c1	none
O=C(CSc1nnc(COc2ccc(Cl)cc2)n1Cc1ccco1)Nc1ccc2c(c1)OCO2	none (no result: DAX1 inh-2)
C/[N+]([O-])=C/c1c(OCc2ccccc2)ccc2ccccc12	none
COc1ccc(-c2cc3nc[nH]c(=O)c3s2)cc1	hgDAF-12 ag 10.6
CC1(C)CC(=O)C(C2C3=C(CC(C)(C)CC3=O)Oc3c(Br)cc(Br)cc32)=C(O)C1 (stereo unspecified)	hgDAF-12 ag 11.2

Compound activity from PubChem BioAssay.
